Records with an inconclusive call do not appear. The source made the active and inactive calls. Unless noted, calls come from the whole dose curve; as a rule, active = well fitted curve in the direction sought with a large enough effect; inconclusive = small, poorly fitted or top-dose-only effect, or another doubt; inactive = no such curve, though single readings can be large; an effect the other way counts as inactive or inconclusive.
Key:
[1] = target: Lysosomal acid glucosylceramidase (Homo sapiens) (UniProt P04062); assay: Glucocerebrosidase-p2 (AID 348; in the data active = potency below about 10 µM; note: potency is the fitted concentration of half-maximal effect); conditions: purified GBA, blue fluorogenic substrate, 40 min
Sequence of Lysosomal acid glucosylceramidase (Homo sapiens) (P04062 whole entry, looked up): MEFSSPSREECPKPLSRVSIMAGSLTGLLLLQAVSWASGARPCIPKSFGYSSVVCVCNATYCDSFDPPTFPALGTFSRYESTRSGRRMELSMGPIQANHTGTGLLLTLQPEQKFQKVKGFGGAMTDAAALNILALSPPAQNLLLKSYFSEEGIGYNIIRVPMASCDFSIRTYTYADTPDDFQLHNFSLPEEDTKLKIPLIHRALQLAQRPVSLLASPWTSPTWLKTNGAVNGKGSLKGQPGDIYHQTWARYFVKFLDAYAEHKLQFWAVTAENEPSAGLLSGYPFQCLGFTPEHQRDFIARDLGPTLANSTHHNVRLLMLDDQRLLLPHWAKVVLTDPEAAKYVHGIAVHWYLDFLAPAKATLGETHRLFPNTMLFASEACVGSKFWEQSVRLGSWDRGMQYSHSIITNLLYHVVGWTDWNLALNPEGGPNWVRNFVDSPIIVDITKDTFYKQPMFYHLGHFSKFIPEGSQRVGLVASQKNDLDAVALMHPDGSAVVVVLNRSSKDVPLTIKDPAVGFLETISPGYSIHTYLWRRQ
Method in brief: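 Normal human glucocerebrosidase (0.2 nM) with blue fluorogenic substrate (80 uM final) in citrate/phosphate pH 5.9 with 10mM sodium taurocholate, 0.01% tween-20; 40 min RT, NaOH/glycine stop; fluorescence Ex 365/Em 440; AC50 from a titration from 0.6 nM upwards.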

[2] = AP1 Signaling Pathway (AID 357; active = well fitted curve in either direction with a large enough effect, not every such curve was filed as active;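 note: ME-180 reporter cells stimulated with EGF at its EC50 level; % is set by controls: 0 for no effect and ±100 for the full control effect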); conditions: ME-180 AP-1-bla reporter, EGF-induced, beta-lactamase ratio, 5 h; at 7.69 µM (top of the series) unless noted
Method in brief: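 Read-out was the 460nm/530nm emission ratio (excitation 405nm) after CCF4 loading for 2.5 hours at room temperature. Cells carried an AP-1-driven beta-lactamase reporter, were stimulated with EC50 EGF plus compound for 5 hours, and AC50 values came from titrations.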

[3] = target: Cytochrome P450 1A2 (Homo sapiens) (UniProt P05177); assay: p450-cyp1a2 (AID 410; calls by dose curve; note: potency is the fitted concentration of half-maximal effect)
Sequence of Cytochrome P450 1A2 (Homo sapiens) (P05177 whole entry, looked up): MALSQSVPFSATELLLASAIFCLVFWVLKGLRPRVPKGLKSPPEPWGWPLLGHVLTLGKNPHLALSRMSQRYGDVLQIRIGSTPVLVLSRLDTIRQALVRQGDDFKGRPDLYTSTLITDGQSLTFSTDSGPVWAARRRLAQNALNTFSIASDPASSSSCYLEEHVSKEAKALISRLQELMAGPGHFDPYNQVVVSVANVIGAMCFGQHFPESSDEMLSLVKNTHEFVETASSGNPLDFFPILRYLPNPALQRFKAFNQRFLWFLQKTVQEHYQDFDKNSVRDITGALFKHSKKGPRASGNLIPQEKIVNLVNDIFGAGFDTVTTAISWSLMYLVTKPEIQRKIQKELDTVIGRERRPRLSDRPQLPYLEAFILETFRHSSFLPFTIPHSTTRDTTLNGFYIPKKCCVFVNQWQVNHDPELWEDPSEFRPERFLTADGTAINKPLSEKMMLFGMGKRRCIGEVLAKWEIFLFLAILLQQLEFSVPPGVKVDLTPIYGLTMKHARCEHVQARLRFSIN
Method in brief: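 Luminescent demethylation readout: Luciferin-ME (100uM, equal to Km) turned over by 20nM CYP1A2 for 60 min at room temperature after NADPH regeneration addition, following 10 min compound preincubation. Normalization used 57 uM furafylline as full inhibition.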

[4] = NFAT Signaling Pathway (AID 444; active = well fitted curve in either direction with a large enough effect, not every such curve was filed as active;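 note: carbachol stimulus at about its EC50 of 1 µM final; % is set by controls: 0 for no effect and ±100 for the full control effect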); conditions: Jurkat NFAT-bla M1, carbachol, beta-lactamase ratio, 5 h; at 7.69 µM (top of the series) unless noted
Method in brief: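 Jurkat cells with NFAT-driven β-lactamase reporter and co-expressed M1 receptor, stimulated with carbachol (final 1 uM, ~EC50), compound titration, 5 h at 37 °C. CCF4 loaded 1 h at RT; 460/530 nm ratio gave %activity and AC50.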

[5] = target: Glucocorticoid receptor (Homo sapiens) (UniProt P04150); assay: GR-GFP Redistribution (AID 450;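 active = compounds whose dose series gives a full or clear partial fitted curve of increased nuclear translocation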; note: potency is the fitted concentration of half-maximal effect); conditions: U2OS GR-GFP nuclear translocation, laser cytometry, 2 h
Sequence of Glucocorticoid receptor (Homo sapiens) (P04150 whole entry, looked up, the tested form may be a part): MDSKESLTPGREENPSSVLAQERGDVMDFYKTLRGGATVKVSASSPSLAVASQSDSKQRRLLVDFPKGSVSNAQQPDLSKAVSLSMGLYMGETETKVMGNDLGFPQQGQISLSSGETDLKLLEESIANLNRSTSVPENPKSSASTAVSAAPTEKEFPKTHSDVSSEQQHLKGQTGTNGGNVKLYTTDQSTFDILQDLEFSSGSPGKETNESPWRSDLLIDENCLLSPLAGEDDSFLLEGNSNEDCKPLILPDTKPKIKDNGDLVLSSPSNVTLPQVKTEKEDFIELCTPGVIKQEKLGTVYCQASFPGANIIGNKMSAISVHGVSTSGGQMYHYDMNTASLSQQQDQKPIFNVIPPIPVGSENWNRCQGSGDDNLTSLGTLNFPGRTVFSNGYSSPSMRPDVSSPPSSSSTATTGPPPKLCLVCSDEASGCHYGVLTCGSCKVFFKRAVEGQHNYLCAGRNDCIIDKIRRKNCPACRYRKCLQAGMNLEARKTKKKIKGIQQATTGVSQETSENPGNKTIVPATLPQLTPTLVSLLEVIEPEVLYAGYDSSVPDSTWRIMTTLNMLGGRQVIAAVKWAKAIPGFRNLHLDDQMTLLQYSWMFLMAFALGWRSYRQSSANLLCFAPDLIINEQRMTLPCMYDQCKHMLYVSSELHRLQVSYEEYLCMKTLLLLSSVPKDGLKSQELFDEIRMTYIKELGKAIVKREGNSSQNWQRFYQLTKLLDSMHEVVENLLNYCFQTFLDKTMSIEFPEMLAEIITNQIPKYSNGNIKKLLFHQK

[6] = target: Glucocorticoid receptor (Homo sapiens) (UniProt P04150); assay: GR-EFC Redistribution (AID 451; calls by dose curve; note: potency is the fitted concentration of half-maximal effect); conditions: CHO-K1 GR-EFC translocation, beta-gal luminescence, 2 h
Method in brief: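 CHO-K1 cells expressing nuclear EA and GR-ED fragments of b-gal; compounds titrated up to 46 uM final, 2 h at 37 C. GR nuclear translocation read as complemented b-gal luminescence after 1 h RT detection.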

[7] = target: Mitogen-activated protein kinase 10 (Mus musculus) (UniProt Q61831); assay: JNK3 AlphaScreen Assay (AID 530; active = well fitted curve in either direction with a large enough effect, not every such curve was filed as active;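 note: kinase came from lysate of stimulated human HepG2 cells; signal reports phosphorylation of biotinylated GST-cJun 1-79 at Ser73 with 10 µM ATP; % is set by controls: 0 for no effect and ±100 for the full control effect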)
Method in brief: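 Activity was read by AlphaScreen after JNK3-containing HepG2 lysate (cytokine pre-activated) phosphorylated biotinylated GST-cJun with 10 uM ATP at room temperature. Phospho-Ser73 cJun antibody with Protein-A acceptor beads provided detection.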

[8] = target: 3',5'-cyclic-AMP phosphodiesterase 4B (Homo sapiens) (UniProt Q07343); assay: qHTS Assay for Inhibitors of PDE-IV (AID 607; active = well fitted activation curve with a large enough effect in the main read-out, with a control signal flat, not every such curve was filed as active; note: % of control where 0% means no effect)
Sequence of 3',5'-cyclic-AMP phosphodiesterase 4B (Homo sapiens) (Q07343 whole entry, looked up): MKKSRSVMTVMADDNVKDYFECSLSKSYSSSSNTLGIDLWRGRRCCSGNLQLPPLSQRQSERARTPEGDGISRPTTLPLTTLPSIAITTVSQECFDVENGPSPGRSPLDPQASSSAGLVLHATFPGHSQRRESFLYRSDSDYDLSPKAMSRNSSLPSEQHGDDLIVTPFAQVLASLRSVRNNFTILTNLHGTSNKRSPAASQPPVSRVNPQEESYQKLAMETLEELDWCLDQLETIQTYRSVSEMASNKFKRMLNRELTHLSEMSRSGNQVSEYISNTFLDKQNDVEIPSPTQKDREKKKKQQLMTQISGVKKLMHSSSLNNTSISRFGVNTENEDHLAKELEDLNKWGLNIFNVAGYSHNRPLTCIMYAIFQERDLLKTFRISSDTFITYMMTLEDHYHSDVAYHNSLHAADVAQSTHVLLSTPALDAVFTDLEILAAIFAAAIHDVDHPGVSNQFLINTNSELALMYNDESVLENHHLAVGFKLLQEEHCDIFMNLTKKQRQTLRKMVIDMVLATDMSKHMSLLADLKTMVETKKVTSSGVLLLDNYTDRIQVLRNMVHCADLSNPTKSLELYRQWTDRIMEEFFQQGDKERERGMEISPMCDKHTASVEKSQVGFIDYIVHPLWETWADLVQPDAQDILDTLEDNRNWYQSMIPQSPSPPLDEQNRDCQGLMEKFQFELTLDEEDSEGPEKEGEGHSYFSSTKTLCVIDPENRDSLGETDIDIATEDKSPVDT
Method in brief: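 Live HEK293 cells with a modified cyclic nucleotide-gated (CNG) channel report intracellular cAMP via membrane-potential dye fluorescence (ex 535/em 590 nm). Endogenous PDE-IV was targeted. Compounds were tested at up to 22.9 uM final; RO 20-1724 100 uM served as control.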

[9] = target: Cytochrome P450 2C9 (Homo sapiens) (UniProt P11712); assay: qHTS Assay for Inhibitors and Substrates of Cytochrome P450 2C9 (AID 883); note: nearly all actives have a fitted effect of over 60% in size; note: potency is the fitted concentration of half-maximal effect
Sequence of Cytochrome P450 2C9 (Homo sapiens) (P11712 whole entry, looked up): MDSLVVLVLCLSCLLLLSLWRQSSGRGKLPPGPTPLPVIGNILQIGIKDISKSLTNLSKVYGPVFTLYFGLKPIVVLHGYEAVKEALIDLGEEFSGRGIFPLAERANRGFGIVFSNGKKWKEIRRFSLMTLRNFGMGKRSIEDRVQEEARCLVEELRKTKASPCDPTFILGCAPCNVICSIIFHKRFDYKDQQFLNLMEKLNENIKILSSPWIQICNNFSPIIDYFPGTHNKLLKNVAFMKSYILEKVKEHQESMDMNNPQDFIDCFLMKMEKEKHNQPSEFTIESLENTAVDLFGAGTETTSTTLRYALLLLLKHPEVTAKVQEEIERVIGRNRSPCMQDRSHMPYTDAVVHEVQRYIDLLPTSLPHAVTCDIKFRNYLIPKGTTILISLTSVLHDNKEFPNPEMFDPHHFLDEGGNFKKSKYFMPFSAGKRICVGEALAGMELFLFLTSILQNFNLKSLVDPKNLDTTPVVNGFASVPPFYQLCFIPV
Method in brief: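 10nM CYP2C9 + 100uM Luciferin-H (=KM), 25mM KPO4; cpd 10 min 37C; NADPH regen, 60 min 37C; stop/detect with P450 Glo-Buffer 20 min; luminescence. Norm. to 57uM sulphaphenazole as full inhibition.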

[10] = target: Cytochrome P450 3A4 (Homo sapiens) (UniProt P08684); assay: qHTS Assay for Activators of Cytochrome P450 3A4 (AID 885); note: nearly all actives have a fitted effect of over 65% in size
Sequence of Cytochrome P450 3A4 (Homo sapiens) (P08684 whole entry, looked up): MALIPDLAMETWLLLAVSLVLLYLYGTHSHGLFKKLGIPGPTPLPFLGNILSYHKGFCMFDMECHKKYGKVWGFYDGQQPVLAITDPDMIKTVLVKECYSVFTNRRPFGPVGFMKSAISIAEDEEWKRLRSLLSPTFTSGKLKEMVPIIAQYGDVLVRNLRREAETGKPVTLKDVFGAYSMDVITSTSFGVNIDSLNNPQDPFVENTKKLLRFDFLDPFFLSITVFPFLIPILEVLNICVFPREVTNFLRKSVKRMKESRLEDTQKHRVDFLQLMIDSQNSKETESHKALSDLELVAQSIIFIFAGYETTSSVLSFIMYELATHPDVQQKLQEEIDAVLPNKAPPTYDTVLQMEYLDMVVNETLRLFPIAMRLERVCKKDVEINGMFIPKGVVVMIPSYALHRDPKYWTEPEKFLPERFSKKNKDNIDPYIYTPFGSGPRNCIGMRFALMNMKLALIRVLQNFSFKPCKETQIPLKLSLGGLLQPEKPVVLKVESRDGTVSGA
Method in brief: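 Using 20nM recombinant human CYP3A4 in potassium phosphate (200mM), substrate Luciferin-PPXE at 25uM, luminescent luciferin detection followed a 60-min RT NADPH reaction; data scaled to 57 uM ketoconazole.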

[11] = qHTS Assay for Identification of Small Molecule Agonists for Hypoxia Response Element Signaling Pathway (AID 914; active = well fitted activation curve with a large enough effect in the signal ratio, with a control signal flat, not every such curve was filed as active; the % refers to the signal ratio; note: potency is the fitted concentration of half-maximal effect); conditions: ME-180 HRE-bla reporter, beta-lactamase ratio, CoCl2, 17 h; activation: stronger effect = higher value
Method in brief: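 AC50 values come from titration-series %Activity, taken as the 460/530nm ratio of CCF4 fluorescence (excitation 405nm). CellSensor HRE-bla ME-180 cells were treated 17 hours at 37 C with compound plus an EC50 level of CoCl2.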

[12] = qHTS Assay for Lipid Storage Modulators (AID 1519; calls by dose curve); conditions: Drosophila S3 cells, BODIPY lipid droplet/cell ratio, laser cytometry, cells loaded with oleic acid; for activity change, negative = inhibition: at 57.5 µM (top of the series)
Method in brief: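 Cells seeded at 5,000 per well were treated with compounds over a concentration series and loaded with oleic acid (400 uM, as added). Lipid droplet fluorescence (488 nm excitation, 500-530 nm channel) was read by laser-scanning cytometry and normalized to 20 uM Triacsin C.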

[13] = Counterscreen qHTS for small molecule stabilizers of the endoplasmic reticulum resident proteome: GLuc-NoTag assay (AID 1508627); note: potency is the fitted concentration of half-maximal effect;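 for activity change, negative = inhibition: 0% = thapsigargin alone and -100% = DMSO vehicle control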
Method in brief: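 Counterscreen line: SH-SY5Y-GLuc-NoTag. Seed, 5 h; compound, 19 h; thapsigargin 100 nM, 4 h; 37C/5% CO2. Readout: secreted GLuc luminescence, coelenterazine 0.07x final, no lysis.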

[14] = Confirmatory qHTS for small molecule stabilizers of the endoplasmic reticulum resident proteome: Secreted ER Calcium Modulated Protein (SERCaMP) assay (AID 1508628); note: nearly all actives have a fitted effect of over 40% in size; note: potency is the fitted concentration of half-maximal effect
Method in brief: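 Reporter secretion upon ER calcium depletion (100 nM thapsigargin, 4 h, 37C) is measured as medium luminescence with coelenterazine, after 16 h compound pretreatment of SH-SY5Y-GLuc-SERCaMP cells; primary at three concentrations up to 38.3 uM, follow-up at 11 (up to 76.6 uM).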

[15] = Stat Signaling Pathway (AID 446; active = well fitted curve in either direction with a large enough effect, not every such curve was filed as active;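 note: ME-180 cervical cancer cells given 40 pM IL-6 alongside compound; SIE-controlled beta-lactamase reporter measured as 460/530 nm FRET emission ratio; % is set by controls: 0 for no effect and ±100 for the full control effect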); conditions: ME-180 (cervical carcinoma) SIE beta-lactamase reporter, IL-6 stimulated, 5 h; at 7.69 µM (top of the series) unless noted
Method in brief: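 Overnight-plated ME-180 cells bearing a STAT Inducible Element beta-lactamase reporter; 5 h co-exposure to compound and 40 pM IL-6; values normalized to 300 pM IL-6 and 125 nM JAK inhibitor controls.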

[16] = target: Cytochrome P450 3A4 (Homo sapiens) (UniProt P08684); assay: qHTS Assay for Inhibitors and Substrates of Cytochrome P450 3A4 (AID 884); note: nearly all actives have a fitted effect of over 50% in size; note: potency is the fitted concentration of half-maximal effect
Method in brief: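 Luminescent readout of luciferin produced by CYP3A4 (20 nM) dealkylation of Luciferin-PPXE, 25 uM (its KM). NADPH-driven reaction ran 60 min at RT after 10 min compound preincubation; data scaled to 57 uM ketoconazole as 100% inhibition.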

[17] = target: Cytochrome P450 2D6 (Homo sapiens) (UniProt P10635); assay: qHTS Assay for Inhibitors and Substrates of Cytochrome P450 2D6 (AID 891); note: potency is the fitted concentration of half-maximal effect; nearly all actives have a fitted effect of over 60% in size
Method in brief: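 Luminescent read-out of luciferin formed by 5 nM human CYP2D6 demethylating 30 uM Luciferin-ME EGE (Km level) over 60 min at room temperature after NADPH regeneration addition. Data normalized to full inhibition by 1.43 uM quinidine.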

[18] = target: Cytochrome P450 2C19 (Homo sapiens) (UniProt P33261); assay: qHTS Assay for Inhibitors and Substrates of Cytochrome P450 2C19 (AID 899); note: % is set by controls: 0 for no effect and ±100 for the full control effect; nearly all actives have a fitted effect of over 60% in size
Method in brief: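 Luminescent read-out of luciferin formed from Luciferin-H EGE (10uM, equal to KM). Enzyme 5nM in 50mM KPO4; compound added, 10 min at 37C, then NADPH regenerating system for 60 min at 37C. Full inhibition defined by 57uM ketoconazole.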

[19] = Confirmation and Secondary Assay for Modulators of Hemoglobin Beta Chain Splicing at IVS2 654 locus (AID 910);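 note: HeLa cells stably carrying EGFP split by mutant beta-globin IVS2-654 intron; % of control where 0% means no effect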
Method in brief: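 HeLa cells stably expressing EGFP interrupted by β-globin IVS2-654 intron, seeded overnight in Opti-MEM/2% FCS, then treated 2 days at 37 °C. Restored splicing read as total peak GFP intensity per well by laser scanning cytometry (488 nm excitation, 500–520 nm emission); 500 nM antisense PNA as control.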

[20] = Confirmation and Secondary Assay for Modulators of Hemoglobin Beta Chain Splicing at IVS2 705 locus (AID 930);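 note: HeLa cells stably expressing the EGFP-705 splicing reporter; % of control where 0% means no effect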
Method in brief: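 Restored EGFP fluorescence after 2-day compound exposure reports splicing correction in IVS2-705 EGFP reporter HeLa cells; positive control was 500 nM splice-blocking PNA oligo. Signal measured as well total peak GFP intensity (488 nm excitation).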

[21] = Cell Viability qHTS for small molecule stabilizers of the endoplasmic reticulum resident proteome (AID 1508629); conditions: cell viability counter-screen, 100 nM thapsigargin for final 4 h
[22] = target: Dual specificity protein kinase CLK4 (Homo sapiens) (UniProt Q9HAZ1); assay: qHTS Assay for Inhibitors of CDC-like Kinase 4 (Kinase-Glo Assay) (AID 1770); note: potency is the fitted concentration of half-maximal effect; nearly all actives have a fitted effect of over 65% in size
Sequence of Dual specificity protein kinase CLK4 (Homo sapiens) (Q9HAZ1 whole entry, looked up): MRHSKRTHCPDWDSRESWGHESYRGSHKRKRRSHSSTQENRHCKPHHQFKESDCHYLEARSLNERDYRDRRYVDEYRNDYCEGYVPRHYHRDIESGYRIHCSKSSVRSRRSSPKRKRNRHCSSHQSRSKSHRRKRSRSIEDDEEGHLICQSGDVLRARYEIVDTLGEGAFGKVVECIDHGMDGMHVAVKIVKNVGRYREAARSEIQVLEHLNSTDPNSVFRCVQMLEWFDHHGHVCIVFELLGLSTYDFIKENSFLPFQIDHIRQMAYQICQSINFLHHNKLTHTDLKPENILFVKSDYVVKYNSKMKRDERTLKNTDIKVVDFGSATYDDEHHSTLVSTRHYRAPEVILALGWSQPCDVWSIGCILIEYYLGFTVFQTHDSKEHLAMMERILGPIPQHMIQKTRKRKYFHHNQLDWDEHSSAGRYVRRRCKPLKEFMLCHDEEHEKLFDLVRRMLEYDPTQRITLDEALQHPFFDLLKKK
Method in brief: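 Readout: Kinase-Glo luminescence from ATP left after a 4.5 h room-temperature reaction of 25 nM Clk4 with 100 uM RS peptide and 1 uM ATP (final). Buffer: 25 mM Tris pH 7.5, 10 mM MgCl2.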

[23] = target: Dual specificity protein kinase CLK4 (Homo sapiens) (UniProt Q9HAZ1); assay: qHTS Assay for Inhibitors of CDC-like Kinase 4 (ADP-Glo Assay) (AID 1771); note: potency is the fitted concentration of half-maximal effect; nearly all actives have a fitted effect of over 70% in size
Method in brief: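 ADP production was read by ADP-Glo luminescence after residual ATP depletion, following 1 h room-temperature reaction of 25 nM Clk4, 1 uM ATP and 100 uM RS peptide with MgCl2, EGTA, DTT and Triton X-100.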

[24] = target: Dual specificity protein kinase CLK4 (Homo sapiens) (UniProt Q9HAZ1); assay: qHTS Assay for Inhibitors of CDC-like Kinase 4 (ADP-FP Assay) (AID 1795); note: potency is the fitted concentration of half-maximal effect; nearly all actives have a fitted effect of over 60% in size
Method in brief: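 FP readout: Orange Transcreener ADP2 tracer (4 nM) plus ADP antibody, read after 30 min at room temperature. Kinase step: 6.25 nM Clk4, 100 uM RS peptide, 1 uM ATP, pH 7.5, 1 h.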

[25] = target: Ubiquitin carboxyl-terminal hydrolase 1 (Homo sapiens) (UniProt O94782); assay: Inhibitors of USP1/UAF1: Pilot qHTS (AID 504865);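 note: rhodamine fluorescence freed from ubiquitin-rhodamine substrate followed over time; top concentration of the series differs between compounds; % is set by controls: 0 for no effect and ±100 for the full control effect; nearly all actives have a fitted effect of over 35% in size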
Sequence of Ubiquitin carboxyl-terminal hydrolase 1 (Homo sapiens) (O94782 whole entry, looked up): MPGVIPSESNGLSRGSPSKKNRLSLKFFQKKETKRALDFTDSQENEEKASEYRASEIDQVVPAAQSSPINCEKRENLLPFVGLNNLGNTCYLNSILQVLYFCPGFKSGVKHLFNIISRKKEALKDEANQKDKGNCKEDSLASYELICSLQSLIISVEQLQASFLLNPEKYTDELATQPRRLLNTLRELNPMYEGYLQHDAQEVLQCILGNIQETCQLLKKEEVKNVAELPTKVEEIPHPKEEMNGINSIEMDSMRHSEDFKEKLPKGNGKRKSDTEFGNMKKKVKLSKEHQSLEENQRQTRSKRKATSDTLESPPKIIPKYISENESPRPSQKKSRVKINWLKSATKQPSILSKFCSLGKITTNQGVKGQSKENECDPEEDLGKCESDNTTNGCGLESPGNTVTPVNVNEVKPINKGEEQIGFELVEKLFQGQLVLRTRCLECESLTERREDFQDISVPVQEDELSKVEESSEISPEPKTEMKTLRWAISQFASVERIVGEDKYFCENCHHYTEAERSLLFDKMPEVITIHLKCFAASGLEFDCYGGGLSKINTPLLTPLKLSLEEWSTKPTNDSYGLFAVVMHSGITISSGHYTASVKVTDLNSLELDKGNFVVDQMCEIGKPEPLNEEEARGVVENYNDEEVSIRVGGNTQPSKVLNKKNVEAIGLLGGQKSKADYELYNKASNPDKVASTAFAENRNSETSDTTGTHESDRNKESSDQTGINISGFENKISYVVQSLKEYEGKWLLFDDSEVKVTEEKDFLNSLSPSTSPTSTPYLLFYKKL
Method in brief: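 1nM USP1/UAF1 + cpd, 15 min RT; start w/ Ub-Rho 150nM final; kinetic FL 480/540 nm, 6 reads q60 s. Buffer 50mM HEPES pH 7.8, 0.5mM EDTA, 1mM TCEP, 0.01% Tween-20, 0.1 mg/ml BSA.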

[26] = measured here: cell count channel max response
[27] = measured here: lipid channel max response

O=c1c(-c2ccccc2)nc2cnc(N3CCNCC3)nc2n1C1CC1
32.7%: max response [12, 26]
inactive: Potency [1] > 11.4 µM | activity change, negative = inhibition [2] 27.1% | activity change, negative = inhibition [4] 100% | Potency [5] > 9.22 µM | Potency [6] > 46 µM | outcome [7] | Potency [8] | Potency [10] | activity change, negative = inhibition [12] 5.31% | Potency [13]
42.5%: max response [12, 27]
active: Potency [3] 3.98 µM | Potency [9] 0.158 µM | Potency [11] 3.16 µM | Potency [14] 39.8 µM

CN1CCN(c2nc(-c3ccc(N(C)C)cc3)nc3ccccc23)CC1
inactive: Potency [1] > 11.4 µM | activity change, negative = inhibition [2] 5.88% | activity change, negative = inhibition [4] -2.47% | activity, negative = inhibition [15] 3.05% | Potency [5] > 46 µM | Potency [6] > 46 µM | outcome [7] | Potency [8] | activity change, negative = inhibition [9] 9.44% [at 2.29 µM] | Potency [10] | Potency [18] | outcome [19] | outcome [20] | Potency [13] | Potency [14] | max response [21] 17.5%
active: Potency [3] 12.6 µM | Potency [16] 15.8 µM | Potency [17] 3.16 µM

COc1cccc(-c2ccc3ncnc(N4CCN(C)CC4)c3c2)c1
10.1%: max response [12, 27]
8.77%: max response [12, 26]
active: Potency [3] 3.98 µM | Potency [22] 3.55 µM | Potency [23] 3.98 µM | Potency [24] 2.24 µM | Potency [13] 35.5 µM | Potency [14] 39.8 µM
inactive: Potency [1] > 11.4 µM | activity change, negative = inhibition [4] 13% | activity, negative = inhibition [15] -6.09% | Potency [5] > 46 µM | Potency [6] > 46 µM | outcome [7] | Potency [8] | Potency [10] | activity change, negative = inhibition [12] -0.228% | Potency [25]

COc1cccc(CN2CCN(C(=O)c3ccc(-c4ccccc4)cc3)CC2)c1
inactive: Potency [13] | Potency [14]

O=C(c1cc(C(F)(F)F)cc(C(F)(F)F)c1)N1CCC2(CC1)CCN(c1ccncc1)CC2
inactive: Potency [1] > 11.4 µM | activity change, negative = inhibition [2] 24.2% | activity, negative = inhibition [15] 16.4% | Potency [6] > 46 µM | outcome [7] | Potency [16] | activity change, negative = inhibition [12] 0.636% | Potency [13] | Potency [14]
-1.35%: max response [12, 26]
0.493%: max response [12, 27]

Source: PubChem BioAssay (NCATS)
